# In PubChem BioAssay (NCATS):
# Inconclusive results are not listed. Entries that show only a call come without a potency. The source made the active and inactive calls. Calls come from the whole dose curve; as a rule, active = well fitted inhibition curve with a large enough effect; inconclusive = small, poorly fitted or top-dose-only effect; inactive = no such curve, though single readings can be large or run the other way.
# Target: Papain (Carica papaya) (UniProt P00784)
# Assay: Primary qHTS assay for inhibitors of the protease papain (AID 1645873);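 note: papain turnover of Z-FR-AMC read as the AMC fluorescence gain over 10 min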
# Conditions: papain Z-FR-AMC cleavage, AMC fluorescence; series mostly up to 49.8 µM
# Potency is the fitted concentration of half-maximal effect.
# Sequence of Papain (Carica papaya) (P00784 whole entry, looked up): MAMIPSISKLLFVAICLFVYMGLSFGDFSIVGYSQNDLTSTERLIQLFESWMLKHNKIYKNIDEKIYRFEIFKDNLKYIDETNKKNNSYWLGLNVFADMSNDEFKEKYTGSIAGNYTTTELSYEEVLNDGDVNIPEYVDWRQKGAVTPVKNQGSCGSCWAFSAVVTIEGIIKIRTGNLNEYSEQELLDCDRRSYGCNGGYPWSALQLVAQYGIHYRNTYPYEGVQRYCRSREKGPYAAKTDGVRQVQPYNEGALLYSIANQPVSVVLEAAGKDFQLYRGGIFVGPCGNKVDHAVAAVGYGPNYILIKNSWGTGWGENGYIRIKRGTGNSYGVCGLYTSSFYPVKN
row,SMILES,Potency
1,Nc1ccn([C@@H]2O[C@H](CO)[C@@H](O)[C@@H]2O)c(=O)n1,inactive
2,COc1ccc(Br)cc1S(=O)(=O)NC(=O)/C=C/c1ccccc1Cc1ccc2ccccc2c1,inactive
3,COc1cc(OC)cc(-c2cc3cnc(N)nc3nc2NC(=O)NC(C)(C)C)c1,inactive
4,COc1cccc(C(=O)NCCN2CCN(c3ccc(Cl)cc3)CC2)c1,inactive
5,CN1C2CCC1CC(OC(=O)C(O)c1ccccc1)C2 (stereo not drawn),inactive
6,CC(C)NC[C@H](O)COc1cccc2[nH]ccc12,inactive
7,COc1ccc(C(=O)/C(Cc2cc(OC)c(OC)c(OC)c2)=C(\C(=O)O)c2ccc3c(c2)OCO3)cc1,inactive
8,COc1ccc(-c2cc(=O)c3c(O)c(OC)c(OC)cc3o2)cc1O,inactive
9,N#C/C(=C\c1ccc(-c2cc(Cl)ccc2Cl)o1)C(=O)Nc1cccc2ncccc12,inactive
10,CC(C)(NS(=O)(=O)c1ccc(Oc2ccc(F)cc2)cc1)C(=O)NO,inactive
11,COCCOc1cc2nc[nH]c(=O)c2cc1OCCOC,inactive
12,S=c1[nH]c(-c2ccccc2)cn1-c1ccccc1,inactive
13,NC(N)=NC(=O)c1nc(Cl)c(N2CCCCCC2)nc1N,inactive
14,O=C(CCc1ccncc1)NNC(=O)N1Cc2ccccc2Oc2ccc(Cl)cc21,inactive
15,CC1OC1P(=O)(O)O (stereo not drawn),inactive
16,O=C1NC(=O)/C(=C/c2ccc3nccnc3c2)S1,inactive
17,O=C(O)CC[C@@H](C(=O)O)N1C(=O)c2ccccc2C1=O,inactive
18,COc1ccccc1CN[C@@H]1CCCN[C@@H]1c1ccccc1,inactive
19,CCC(CO)Nc1nc(NCc2ccccc2)c2ncn(C(C)C)c2n1 (stereo not drawn),inactive

row,SMILES,Potency
1,CC[C@H]1OC(=O)[C@H](C)C(O[C@H]2C[C@@](C)(OC)[C@@H](O)[C@H](C)O2)[C@H](C)[C@@H](OC2O[C@H](C)C[C@H](N(C)C)[C@H]2O)[C@](C)(O)C[C@@H](C)CN(C)[C@H](C)[C@@H](O)[C@]1(C)O (stereo partly drawn),inactive
2,O=c1cc(-c2ccccc2)oc2c(O)c(O)ccc12,inactive
3,Cn1c(=O)c(-c2c(Cl)cccc2Cl)cc2cnc(Nc3ccc(N4CCOCC4)cc3)nc21,inactive
4,COc1ccc(/C=C/c2nc(NCCCN(C)C)c3ccccc3n2)cc1,28.2 µM (active)
5,CCN1/C(=C/C(C)=O)Sc2ccc(OC)cc21,inactive
6,Cc1cc2c(cc1Cl)N(C(=O)Nc1ccc(Oc3cccnc3C)nc1)CC2,inactive
7,CC(C)c1cccc(C(C)C)c1N1C(=O)c2ccc(O)cc2C1=O,inactive
8,Brc1cc2c(cc1[C@H]1Nc3ccccc3[C@H]3C=CC[C@H]31)OCO2,inactive
9,CN1C2CC(OC(=O)[C@H](CO)c3ccccc3)CC1C1OC12 (stereo partly drawn),inactive
10,CN[C@H](CC(C)C)C(=O)N[C@H]1C(=O)N[C@@H](CC(N)=O)C(=O)N[C@H]2C(=O)N[C@H]3C(=O)N[C@H](C(=O)N[C@H](C(=O)O)c4cc(O)cc(O)c4-c4cc3ccc4O)[C@H](O)c3ccc(c(Cl)c3)Oc3cc2cc(c3O[C@@H]2O[C@H](CO)[C@@H](O)[C@H](O)[C@H]2O[C@H]2C[C@](C)(N)[C@H](O)[C@H](C)O2)Oc2ccc(cc2Cl)[C@H]1O,inactive
11,O=S(=O)(c1cccc2c(I)cccc12)N1CCCNCC1,inactive
12,O=C(c1ccc(OCCCc2cnc[nH]2)cc1)C1CC1,inactive
13,CC(C)CC(NP(=O)(O)O[C@@H]1O[C@@H](C)[C@H](O)[C@@H](O)[C@H]1O)C(=O)NC(Cc1c[nH]c2ccccc12)C(=O)O (stereo partly drawn),inactive
14,C=CC(N)CCC(=O)O (stereo not drawn),inactive
15,Cc1cn([C@H]2CC(N=[N+]=[N-])[C@@H](CO)O2)c(=O)[nH]c1=O (stereo partly drawn),inactive
16,Nc1nc2ccc(Cl)cc2n2c(-c3ccccc3)nnc12,inactive
17,CO[C@H]1O[C@@H]2O[C@]3(C)CC[C@@H]4[C@@H](C)CC[C@H]([C@H]1C)[C@]24OO3,inactive
18,O=C(NOCC1CC1)c1cc(Br)c(F)c(F)c1Nc1ccc(I)cc1Cl,inactive
19,CC(C)NCC(O)COc1cccc2ccccc12 (stereo not drawn),inactive
